# Measured values published in the supplement of paper PMC8728848.
# Only a selection was taken, and the strongest signals are over-represented in it overall.
# B1: GST-Gap1 (Streptococcus parasanguinis), A1C3L5 (protein)
# chain: MFYFVPSWYNGQRQWYYDTPWWFRVKNRMTFDDSVNQVKMFLQGQEEIGLMILNYQPQLRYFLHKQNIFGIYYWSFFDDIQNITRSYTKIIHLKDLNWPEGCEFLYSPFAVVVRLKGEIFAIVNYAEDGNLHSVSFQKNGKVTKDYIFDDRGFLSSILYYDIDERPLYQDYLNINGVWQVREFLKKENDPTPILMINDFSDQTFSKKYYNGWEELIKERLAIFQNNHVENEDVFVLASDTQHNQLVSSIFKEHRKIYSFFGNRFNLENLGQDRISINDATFLVVDTEKNEELLRKTCENLVFKSIPIVRLSPFDSRLRLGHSQTVKEQIIYFHIDNIELDELYSVIAIILELMTLHLDIELRIVTFRQDFQLDLLKTWIIDFIKTNHFEDLLFKQISEGENEIEDEGEIELSRIAMECFTNENQIIKCLDTARLVIDLGIEPDLYTQIASISAGIPQINRVSSDYVIHQKNGLVISDISKLSSAIEFYFDGLFNWNEALIYAVRKMSDYTSGKILKQWKGMLKKK
# Tests used:
# Experiment in all cases: glycan array binding signal (z-score within array); higher = stronger binding
# Settings in all cases: glycan notation: IUPAC condensed, linker removed
# [1] = molecular target: Fuc(a1-2)Gal(b1-3)GlcNAc(b1-3)Gal(b1-4)Glc
# Method in brief: (§1)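 The Consortium for Functional Glycomics database supplied 3228 glycan arrays, of which those lacking an available protein sequence were dropped. The binding signal, a within-array Z-score, was averaged across arrays of the same protein sequence and across linkers. Negative scores can be read as non-binding.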
# [2] = molecular target: Fuc(a1-2)Gal(b1-3)GlcNAc(b1-3)[Gal(b1-4)GlcNAc(b1-6)]Gal(b1-4)Glc
# Method in brief: as §1
# [3] = molecular target: Fuc(a1-2)Gal(b1-3)[Fuc(a1-4)]GlcNAc(b1-2)Man(a1-3)[Fuc(a1-2)Gal(b1-3)[Fuc(a1-4)]GlcNAc(b1-2)Man(a1-3)]Man(b1-4)GlcNAc(b1-4)GlcNAc
# Method in brief: as §1
# [4] = molecular target: Fuc(a1-2)Gal(b1-4)GlcNAc(b1-3)Gal(b1-4)GlcNAc
# Method in brief: as §1
# [5] = molecular target: Fuc(a1-2)Gal(b1-4)[Fuc(a1-3)]GlcNAc(b1-3)GalNAc
# Method in brief: as §1
# [6] = molecular target: Fuc(a1-2)Gal6S(b1-4)Glc
# Method in brief: as §1
# [7] = molecular target: Fuc(a1-2)Gal6S(b1-4)Glc6S
# Method in brief: as §1
# [8] = molecular target: Fuc(a1-2)[Gal(a1-3)]Gal(b1-3)GlcNAc
# Method in brief: as §1
# [9] = molecular target: Fuc(a1-2)[GalNAc(a1-3)]Gal(b1-4)[Fuc(a1-3)]GlcNAc(b1-3)GalNAc
# Method in brief: as §1
# [10] = molecular target: Fuc(a1-3)[GalNAc(b1-4)]GlcNAc
# Method in brief: as §1
# [11] = molecular target: Gal(b1-3)Gal(b1-4)GlcNAc
# Method in brief: as §1
# [12] = molecular target: Gal(b1-3)Gal(b1-4)GlcNAc(b1-2)Man(a1-3)[Gal(b1-3)Gal(b1-4)GlcNAc(b1-2)Man(a1-6)]Man(b1-4)GlcNAc(b1-4)GlcNAc
# Method in brief: as §1
# [13] = molecular target: Gal(b1-3)GlcNAc(a1-6)Gal(b1-4)GlcNAc
# Method in brief: as §1
# [14] = molecular target: Gal(b1-3)GlcNAc(b1-3)Gal(b1-4)GlcNAc(b1-2)[Gal(b1-3)GlcNAc(b1-3)Gal(b1-4)GlcNAc(b1-6)]Man(a1-6)[Gal(b1-3)GlcNAc(b1-3)Gal(b1-4)GlcNAc(b1-2)Man(a1-3)]Man(b1-4)GlcNAc(b1-4)[Fuc(a1-6)]GlcNAc
# Method in brief: as §1
# [15] = molecular target: Gal(b1-3)GlcNAc(b1-3)Gal(b1-4)GlcNAc(b1-3)Gal(b1-4)GlcNAc(b1-2)[Gal(b1-3)GlcNAc(b1-3)Gal(b1-4)GlcNAc(b1-3)Gal(b1-4)GlcNAc(b1-6)]Man(a1-6)[Gal(b1-3)GlcNAc(b1-3)Gal(b1-4)GlcNAc(b1-3)Gal(b1-4)GlcNAc(b1-2)Man(a1-3)]Man(b1-4)GlcNAc(b1-4)[Fuc(a1-6)]GlcNAc
# Method in brief: as §1
# [16] = molecular target: Gal(b1-3)GlcNAc(b1-6)GalNAc
# Method in brief: as §1
# [17] = molecular target: Gal(b1-3)[GlcNAc(b1-6)]GalNAc
# Method in brief: as §1
# [18] = molecular target: Gal(b1-3)[Neu5Ac(a2-6)]GalNAc
# Method in brief: as §1
# [19] = molecular target: Gal(b1-3)[Neu5Ac(b2-6)]GalNAc
# Method in brief: as §1
# [20] = molecular target: Gal(b1-4)GlcNAc(b1-2)[Gal(b1-4)GlcNAc(b1-4)]Man(a1-3)[Gal(b1-4)GlcNAc(b1-2)[Gal(b1-4)GlcNAc(b1-6)]Man(a1-6)]Man(b1-4)GlcNAc(b1-4)GlcNAc
# Method in brief: as §1
# [21] = molecular target: Gal(b1-4)GlcNAc(b1-2)[Gal(b1-4)GlcNAc(b1-4)]Man(a1-3)[GlcNAc(b1-4)][Gal(b1-4)GlcNAc(b1-2)Man(a1-6)]Man(b1-4)GlcNAc(b1-4)GlcNAc
# Method in brief: as §1
# [22] = molecular target: Gal(b1-4)GlcNAc(b1-3)Gal(b1-4)GlcNAc(b1-2)Man(a1-3)[Gal(b1-4)GlcNAc(b1-3)Gal(b1-4)GlcNAc(b1-2)Man(a1-6)]Man(b1-4)GlcNAc(b1-4)GlcNAc
# Method in brief: as §1
# [23] = molecular target: Gal(b1-4)GlcNAc(b1-3)Gal(b1-4)GlcNAc(b1-2)Man(a1-3)[Gal(b1-4)GlcNAc(b1-3)Gal(b1-4)GlcNAc(b1-2)Man(a1-6)]Man(b1-4)GlcNAc(b1-4)[Fuc(a1-6)]GlcNAc
# Method in brief: as §1
# [24] = molecular target: Gal(b1-4)GlcNAc(b1-3)Gal(b1-4)GlcNAc(b1-2)[Gal(b1-4)GlcNAc(b1-3)Gal(b1-4)GlcNAc(b1-6)]Man(a1-6)[Gal(b1-4)GlcNAc(b1-3)Gal(b1-4)GlcNAc(b1-2)Man(a1-3)]Man(b1-4)GlcNAc(b1-4)[Fuc(a1-6)]GlcNAc
# Method in brief: as §1
# [25] = molecular target: Gal(b1-4)GlcNAc(b1-3)Gal(b1-4)GlcNAc(b1-3)GalNAc
# Method in brief: as §1
# [26] = molecular target: Gal(b1-4)GlcNAc(b1-6)[Gal(b1-3)]GalNAc
# Method in brief: as §1
# [27] = molecular target: Gal(b1-6)Gal
# Method in brief: as §1
# [28] = molecular target: Gal3S(b1-4)GlcNAc
# Method in brief: as §1
# [29] = molecular target: Gal3S(b1-4)[Fuc(a1-3)]Glc
# Method in brief: as §1
# [30] = molecular target: GalNAc(a1-3)GalNAc
# Method in brief: as §1
binder,measurement,setting,value
B1,glycan array binding signal (z-score),[1],-0.291
same,glycan array binding signal (z-score),[2],0.111
same,glycan array binding signal (z-score),[3],0.383
same,glycan array binding signal (z-score),[4],-0.608
same,glycan array binding signal (z-score),[5],1.32
same,glycan array binding signal (z-score),[6],-0.647
same,glycan array binding signal (z-score),[7],-0.485
same,glycan array binding signal (z-score),[8],0.152
same,glycan array binding signal (z-score),[9],0.024
same,glycan array binding signal (z-score),[10],0.035
same,glycan array binding signal (z-score),[11],0.416
same,glycan array binding signal (z-score),[12],13.5
same,glycan array binding signal (z-score),[13],-0.654
same,glycan array binding signal (z-score),[14],2.25
same,glycan array binding signal (z-score),[15],3.43
same,glycan array binding signal (z-score),[16],0.494
same,glycan array binding signal (z-score),[17],-0.334
same,glycan array binding signal (z-score),[18],0.3
same,glycan array binding signal (z-score),[19],-0.046
same,glycan array binding signal (z-score),[20],-0.809
same,glycan array binding signal (z-score),[21],0.833
same,glycan array binding signal (z-score),[22],4.81
same,glycan array binding signal (z-score),[23],1.2
same,glycan array binding signal (z-score),[24],2.87
same,glycan array binding signal (z-score),[25],2.15
same,glycan array binding signal (z-score),[26],0.095
same,glycan array binding signal (z-score),[27],0.538
same,glycan array binding signal (z-score),[28],0.12
same,glycan array binding signal (z-score),[29],-0.553
same,glycan array binding signal (z-score),[30],-0.202
